These results are taken from PubChem BioAssay (NCATS).

Records with an inconclusive call do not appear. Activity calls are given as the source filed them. Calls come from the whole dose curve; as a rule, active = well fitted cell-killing curve with a large enough effect; inconclusive = small, poorly fitted or top-dose-only effect, or effect the other way; inactive = no such curve, though single readings can be large or run the other way.
Potency is the fitted concentration of half-maximal effect.

This assay can be described thus: Quantitative High-Throughput drug screen in 47 multiple myeloma cell lines against the NCATS MIPE library collection: Delta47_JCRB cell viability assay (AID 1918925; note: nearly all actives have a fitted effect of over 45% in size). The note with it: Delta47 myeloma viability, CellTiter-Glo ATP, 48 h; series mostly up to 45.8 µM; viability (% of DMSO): at the top concentration. From the text: PI: Beverly A. Mock Ph.D.
Laboratory of Cancer Biology and Genetics,
Center for Cancer Research, National Cancer Institute,
National Institute of Health, Bethesda, Maryland
Drug resistance and disease progression are common in multiple myeloma (MM) patients, underscoring the need for new therapeutic combinations. […] We hypothesized that effective combinations would reduce MYC expression and enhance p16 activity. […] These preclinical data identify potentially useful drug combinations for evaluation in drug-resistant MM and reveal potential mechanisms of combined drug sensitivity.
Described herein is the primary MIPE qHTS used to cherrypick compounds. Validated compounds were then further tested for potential synergistic activiy.
[1] Peat TJ, Gaikwad SM, Dubois W, Gyabaah-Kessie N, Zhang S, Gorjifard S, Phyo Z, Andres M, Hughitt VK, Simpson RM, Miller MA, Girvin AT, Taylor A, Williams D, D'Antonio N, Zhang Y, Rajagopalan A, Flietner E, Wilson K, Zhang X, Shinn P, Klumpp-Thomas C, McKnight C, Itkin Z, Chen L, Kazandijian D, Zhang J, Michalowski AM, Simmons JK, Keats J, Thomas CJ, Mock BA. Drug combinations identified by high-throughput screening promote cell cycle transition and upregulate Smad pathways in myeloma. Cancer Lett. 2023 Aug 1;568:216284. doi: 10.1016/j.canlet.2023.216284. Epub 2023 Jun 24. PMID: 37356470; PMCID: PMC10408729.
SEQUENCE No. (e.g., 1, 2, 3, etc.); […] (e.g., Cells, Incubation, Reagent, etc.); VALUE and DESCRIPTION.
1; Cells; 5 uL; white, solid bottom 1536-well Greiner assay plate.
2; Compounds; 23 nL; Kalypsis pin tool (Wako USA) equipped with a 1536-well pin head to transfer to the assay plates.
3; Incubation; 48 hours; 37C incubation.
4; Reagent;5uL; CellTiter Glo (Promega).
5; Detector; 425V; Luminescence; Viewlux PerkinElmer.
NOTES (numbers refer to Sequence numbers above)
1. The cell-based screening methods employed in this study were like those previously published. Briefly, the corresponding myeloma cell lines were screened in 1,536-well plates with 500 cells, 5-uL per well for inhibition of cell viability (assessed by measuring ATP levels with CellTiterGlo).
2. NCATS MIPE 4.0 library of approved and investigational drugs were added using the Kalypsis pin tool. Wells treated with DMSO only for 100% viability and media only wells for 0% viability were used as controls.
3. The assay plates were covered and incubated for 48 hours in a 37C, 5% CO2 incubator with controlled humidity.
4. After 48 hours, CellTilter-GloTM luminescent substrate mix (Promega) reagent was added to the assay plate and plates we incubated for 5 min at room temperature.
5. Signal was measured as median relative luminescence units on a ViewLux (PerkinElmer) multiplate reader.
[1] Heske CM, Davis MI, Baumgart JT, Wilson K, Gormally MV, Chen L, Zhang X, Ceribelli M, Duveau DY, Guha R, Ferrer M, Arnaldez FI, Ji J, Tran HL, Zhang Y, Mendoza A, Helman LJ, Thomas CJ. Matrix Screen Identifies Synergistic Combination of PARP Inhibitors and Nicotinamide Phosphoribosyltransferase (NAMPT) Inhibitors in Ewing Sarcoma. Clin Cancer Res. 2017 Dec 1;23(23):7301-7311. doi: 10.1158/1078-0432.CCR-17-1121. Epub 2017 Sep 12. PMID: 28899971; PMCID: PMC6636827.
In general terms: ATP-based viability assays read luminescence as a measure of living cells.
On to `CCOC(=O)C(C)(C)Oc1ccc(Cl)cc1`, for which the “viability (% of DMSO)” value was 137% (inactive).

As for `NC12CC3CC(CC(C3)C1)C2`, the Potency is 16.6 µM (active).

For the molecule `CN(C)C(=O)C(CCN1CCC(O)(c2ccc(Cl)cc2)CC1)(c1ccccc1)c1ccccc1`, the Potency is 20.9 µM (active).

Take `CC(C)Cc1ccc(C(C)C(=O)O)cc1` (stereo not given): the “viability (% of DMSO)” value was 110% [at 23.2 µM] (inactive).

For `O=C(C1CCCCC1)N1CC(=O)N2CCc3ccccc3C2C1` (stereo not given), the “viability (% of DMSO)” value is 139% (inactive).

Take `COc1nc(C)nc(Cl)c1NC1=NCCN1`: the Potency is 11.8 µM (active).

In the case of `CN(C)C(=N)N=C(N)N`, the “viability (% of DMSO)” value was 131% (inactive).

For `Cc1cc(C(C)(C)C)cc(C)c1CC1=NCCN1`, the “viability (% of DMSO)” value was 91.8% (inactive).

In the case of `Nc1nnc(-c2cccc(Cl)c2Cl)c(N)n1`, the Potency was 23.5 µM (active).

As for `Nc1nc2c(ncn2COC(CO)CO)c(=O)[nH]1`, the Potency was 18.7 µM (active).

As for `Cn1c(=O)c2[nH]cnc2n(C)c1=O`, the “viability (% of DMSO)” value was 115% (inactive).

Consider `CN1CCC(=C2c3ccccc3C=Cc3ccccc32)CC1`, for which the Potency is 9.35 µM (active).

As to `Nc1ccn([C@H]2CC[C@@H](CO)O2)c(=O)n1`, the “viability (% of DMSO)” value was 75.4% (inactive).

With `O=c1c(-c2ccc(O)cc2)coc2cc(O)cc(O)c12`, the “viability (% of DMSO)” value is 98.8% (inactive).

Take `O=C1c2c(O)ccc(O)c2C(=O)c2c(NCCNCCO)ccc(NCCNCCO)c21`: the Potency is 0.132 µM (active).

In the case of `CNCCCC12CCC(c3ccccc31)c1ccccc12`, the Potency was 18.7 µM (active).

Turning to `COc1cc2nc(N3CCN(C(=O)c4ccco4)CC3)nc(N)c2cc1OC`, the Potency was 10.5 µM (active).

In the case of `O=c1c(O)c(-c2ccc(O)c(O)c2)oc2cc(O)cc(O)c12`, the Potency is 11.8 µM (active).

As for `CN1CCN(CCCN2c3ccccc3Sc3ccc(Cl)cc32)CC1`, the Potency is 18.7 µM (active).

For `CC(COc1ccccc1)N(CCCl)Cc1ccccc1` (stereo not given), the “viability (% of DMSO)” value was 96.6% (inactive).

On to `CC(=O)OCC(CCn1cnc2cnc(N)nc21)COC(C)=O`, for which the “viability (% of DMSO)” value was 114% (inactive).

On to `CC(C(=O)O)c1cccc(C(=O)c2ccccc2)c1` (stereo not given), for which the Potency is 20.9 µM (active).

On to `C[C@@H]1CC(=O)NN=C1c1ccc(NN=C(C#N)C#N)cc1`, for which the Potency is 18.7 µM (active).

`O=C(c1ccc(OCCN2CCCCC2)cc1)c1c(-c2ccc(O)cc2)sc2cc(O)ccc12`: the Potency is 23.5 µM (active).

For the molecule `CCOC(=O)c1ncn2c1CN(C)C(=O)c1cc(F)ccc1-2`, the “viability (% of DMSO)” value was 112% (inactive).

In the case of `C[C@H]1c2cccc(O)c2C(O)=C2C(=O)[C@]3(O)C(O)=C(C(N)=O)C(=O)[C@@H](N(C)C)[C@@H]3[C@@H](O)[C@@H]21`, the Potency is 23.5 µM (active).

Turning to `CN1CCC(=C2c3ccccc3CC(=O)c3sccc32)CC1`, the Potency is 8.33 µM (active).

Turning to `CC1COc2c(N3CCN(C)CC3)c(F)cc3c(=O)c(C(=O)O)cn1c23` (stereo not given), the “viability (% of DMSO)” value was 127% (inactive).

For `O=C(Nc1ccc([N+](=O)[O-])cc1Cl)c1cc(Cl)ccc1O`, the Potency was 1.32 µM (active).

As for `Cc1cc(C(C)(C)C)c(O)c(C)c1CC1=NCCN1`, the “viability (% of DMSO)” value was 101% (inactive).

For `CN(C)CCCN1c2ccccc2CCc2ccc(Cl)cc21`, the Potency was 1.18 µM (active).

`NCCS(=O)(=O)O`: the “viability (% of DMSO)” value is 132% (inactive).

Turning to `Cc1ccc(C(=O)Nc2ccc(S(=O)(=O)O)c3cc(S(=O)(=O)O)cc(S(=O)(=O)O)c23)cc1NC(=O)c1cccc(NC(=O)Nc2cccc(C(=O)Nc3cc(C(=O)Nc4ccc(S(=O)(=O)O)c5cc(S(=O)(=O)O)cc(S(=O)(=O)O)c45)ccc3C)c2)c1`, the “viability (% of DMSO)” value is 106% (inactive).

Turning to `CN(C)c1nc(N(C)C)nc(N(C)C)n1`, the “viability (% of DMSO)” value is 88.1% (inactive).

As for `OCCN(CCO)c1nc(N2CCCCC2)c2nc(N(CCO)CCO)nc(N3CCCCC3)c2n1`, the Potency was 23.5 µM (active).

For the molecule `NC(=O)NO`, the Potency is 2.35 µM (active).

Take `CC[C@@]1(O)C(=O)OCc2c1cc1n(c2=O)Cc2cc3c(CN(C)C)c(O)ccc3nc2-1`: the Potency is 0.469 µM (active).

Regarding `CC(C)NCC(O)COc1ccc(CCOCC2CC2)cc1` (stereo not given), the “viability (% of DMSO)” value was 78.8% (inactive).

`CS(=O)(=O)Nc1ccc([N+](=O)[O-])cc1Oc1ccccc1`: the “viability (% of DMSO)” value was 131% (inactive).

For `COc1ccc2c(c1)c(CC(=O)O)c(C)n2C(=O)c1ccc(Cl)cc1`, the Potency is 16.6 µM (active).
